Measured values from the supplement of paper PMC10849652.
The full data set covers some 7,900 targets. This sample favours those with a hit. About 0.6% of all pairs of compound and target were hits.

Experiments:
Assay in all cases: log2 fold change, soluble protein after heating vs DMSO (PISA); higher = thermal stabilisation; K562 cells, 10 uM, 30 min; active = over 0.2 and 3.5 SD of the protein, either way, in both replicates (recomputed)
[1] = compound: NC(=O)Nc1cc(-c2cccc(F)c2)sc1C(=O)N[C@H]1CCCNC1
How it was run: (§1)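 Quantification of soluble protein used TMTpro 16plex LC-MS/MS, with channel sums equalised. Samples were the supernatant after 21,000xg for 90 min of pooled aliquots from K562 cells (2×10^6 cells/mL) treated with 10 μM compound for 30 min, heated for 3 min over 48°C-58°C, and extracted in PBS with 0.5% NP-40 at 4°C. Values, from duplicates, describe thermal stability against control samples on a log2 fold-change scale.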

[2] = compound: NC(=O)c1cnc(N[C@@H]2CCCC[C@@H]2N)nc1Nc1cccc(-n2nccn2)c1
How it was run: as §1

[3] = compound: NC1(c2ccc(-c3nc4ccn5c(=O)[nH]nc5c4cc3-c3ccccc3)cc2)CCC1
How it was run: as §1

[4] = compound: NCC(=O)Nc1ccc(-n2nc(C(F)(F)F)cc2-c2ccc3c(ccc4ccccc43)c2)cc1
How it was run: as §1

entinostat = compound: Nc1ccccc1NC(=O)c1ccc(CNC(=O)OCc2cccnc2)cc1 [entinostat]
How it was run: as §1

vorinostat = compound: O=C(CCCCCCC(=O)Nc1ccccc1)NO [vorinostat]
How it was run: as §1

citarinostat = compound: O=C(CCCCCCNC(=O)c1cnc(N(c2ccccc2)c2ccccc2Cl)nc1)NO [citarinostat]
How it was run: as §1

silmitasertib = compound: O=C(O)c1ccc2c(c1)nc(Nc1cccc(Cl)c1)c1ccncc12 [silmitasertib]
How it was run: as §1

[5] = compound: O=C1NC(=O)C(c2cnc3ccccn23)=C1c1cn2c3c(cc(F)cc13)CN(C(=O)N1CCCCC1)CC2
How it was run: as §1

[6] = compound: c1cc(OCCN2CCCCC2)cc(-c2n[nH]c3ccc(-c4nnc[nH]4)cc23)c1
How it was run: as §1

entospletinib = compound: c1cn2cc(-c3ccc4cn[nH]c4c3)nc(Nc3ccc(N4CCOCC4)cc3)c2n1 [entospletinib]
How it was run: as §1

Measured: log2 fold change

KIF2C (UniProt Q99661)
UniProt Q99661, sequence (Q99661 whole entry, looked up): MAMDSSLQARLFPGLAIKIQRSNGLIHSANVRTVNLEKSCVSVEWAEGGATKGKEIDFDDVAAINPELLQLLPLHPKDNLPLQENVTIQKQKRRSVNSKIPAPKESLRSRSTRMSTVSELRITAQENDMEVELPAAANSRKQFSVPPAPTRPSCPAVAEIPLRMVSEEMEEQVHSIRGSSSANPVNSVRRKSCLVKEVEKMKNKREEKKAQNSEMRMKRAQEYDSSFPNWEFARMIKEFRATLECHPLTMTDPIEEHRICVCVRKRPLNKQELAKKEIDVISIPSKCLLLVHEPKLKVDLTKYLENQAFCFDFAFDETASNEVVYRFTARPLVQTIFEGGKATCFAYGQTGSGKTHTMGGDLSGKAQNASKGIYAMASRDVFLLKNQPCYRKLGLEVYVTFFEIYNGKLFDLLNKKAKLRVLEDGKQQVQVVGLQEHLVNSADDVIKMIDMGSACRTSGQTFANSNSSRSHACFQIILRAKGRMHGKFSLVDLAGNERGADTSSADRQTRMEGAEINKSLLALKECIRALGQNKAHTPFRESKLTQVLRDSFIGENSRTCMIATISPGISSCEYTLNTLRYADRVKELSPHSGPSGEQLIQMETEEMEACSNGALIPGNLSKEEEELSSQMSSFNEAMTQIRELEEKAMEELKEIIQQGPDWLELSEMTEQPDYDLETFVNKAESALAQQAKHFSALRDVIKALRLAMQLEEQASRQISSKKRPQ
inactive: [1] -0.024 | [2] 0 | [3] -0.053 | [4] -0.068 | entinostat 0.095 | vorinostat 0.122 | citarinostat 0.156 | silmitasertib -0.009 | [5] -0.005 | [6] -0.001 | entospletinib -0.097

MAP1LC3B2 (UniProt A6NCE7)
inactive: [1] -0.023 | [2] -0.022 | [3] -0.128 | [4] -0.085 | entinostat 0.012 | vorinostat -0.058 | citarinostat 0.046 | silmitasertib -0.015 | [5] -0.001 | [6] -0.103 | entospletinib -0.001

ILF2 (UniProt Q12905)
inactive: [1] -0.02 | [2] 0.024 | [3] 0.121 | [4] 0.109 | entinostat -0.049 | vorinostat -0.059 | citarinostat -0.037 | silmitasertib 0.13 | [5] 0.378 | [6] -0.18 | entospletinib -0.103

LARP4 isoform 4 (UniProt Q71RC2)
inactive: [1] -0.034 | [2] -0.094 | [3] 0.084 | [4] 0.048 | entinostat 0.037 | vorinostat 0.133 | citarinostat -0.004 | silmitasertib 0.043 | [5] 0.009 | [6] -0.116 | entospletinib 0.095

MFN2 (UniProt O95140)
inactive: [1] -0.081 | [2] -0.088 | [3] -0.104 | [4] -0.168 | entinostat 0.014 | vorinostat -0.019 | citarinostat -0.021 | silmitasertib -0.024 | [5] -0.019 | [6] -0.008 | entospletinib -0.004

MAP3K4 isoform 2 (UniProt Q9Y6R4)
inactive: [1] 0.036 | [2] -0.025 | [3] -0.104 | [4] -0.025 | entinostat -0.027 | vorinostat -0.019 | citarinostat 0.006 | silmitasertib 0 | [5] -0.029 | [6] -0.075 | entospletinib 0.02

MED17 (UniProt Q9NVC6)
active: [2] -0.33
inactive: [1] 0.068 | [3] 0.049 | [4] -0.034 | entinostat -0.128 | vorinostat 0.045 | citarinostat 0.014 | silmitasertib 0.074 | [5] 0.112 | [6] 0.126 | entospletinib -0.068

LBR (UniProt Q14739)
UniProt Q14739, sequence (Q14739 whole entry, looked up): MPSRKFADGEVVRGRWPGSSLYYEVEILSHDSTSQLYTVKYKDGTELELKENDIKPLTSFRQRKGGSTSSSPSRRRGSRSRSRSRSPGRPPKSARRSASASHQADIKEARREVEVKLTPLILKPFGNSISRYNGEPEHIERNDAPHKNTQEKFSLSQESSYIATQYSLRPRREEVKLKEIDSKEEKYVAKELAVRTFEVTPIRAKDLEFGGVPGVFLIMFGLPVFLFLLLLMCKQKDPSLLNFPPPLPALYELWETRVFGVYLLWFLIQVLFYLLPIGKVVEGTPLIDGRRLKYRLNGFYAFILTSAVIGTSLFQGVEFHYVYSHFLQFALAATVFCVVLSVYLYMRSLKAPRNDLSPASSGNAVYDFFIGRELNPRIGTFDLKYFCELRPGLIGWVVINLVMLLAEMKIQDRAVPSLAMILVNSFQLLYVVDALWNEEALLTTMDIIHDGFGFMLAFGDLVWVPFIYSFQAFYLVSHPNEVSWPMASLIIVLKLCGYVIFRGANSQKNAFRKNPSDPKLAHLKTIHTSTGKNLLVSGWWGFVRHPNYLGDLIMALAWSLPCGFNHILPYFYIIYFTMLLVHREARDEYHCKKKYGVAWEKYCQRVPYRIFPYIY
inactive: [1] 0.025 | [2] -0.008 | [3] 0.004 | [4] -0.003 | entinostat 0.023 | vorinostat 0.021 | citarinostat -0.021 | silmitasertib -0.085 | [5] 0.012 | [6] 0.082 | entospletinib -0.174

MFF (UniProt Q9GZY8)
UniProt Q9GZY8, sequence (Q9GZY8 whole entry, looked up): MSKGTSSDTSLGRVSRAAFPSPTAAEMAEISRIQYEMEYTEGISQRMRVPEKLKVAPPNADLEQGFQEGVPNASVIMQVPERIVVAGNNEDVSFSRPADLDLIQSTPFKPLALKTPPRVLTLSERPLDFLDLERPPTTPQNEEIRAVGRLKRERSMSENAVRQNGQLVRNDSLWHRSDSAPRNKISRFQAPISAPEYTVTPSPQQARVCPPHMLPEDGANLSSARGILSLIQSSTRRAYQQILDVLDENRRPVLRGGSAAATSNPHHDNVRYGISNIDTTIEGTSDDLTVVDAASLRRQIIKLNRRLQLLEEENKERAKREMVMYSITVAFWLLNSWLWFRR
inactive: [1] -0.098 | [3] -0.125 | [4] -0.102 | entinostat -0.015 | vorinostat 0.006 | citarinostat -0.007 | silmitasertib 0.04 | [5] -0.06 | [6] -0.135 | entospletinib -0.029
active: [2] -0.224

MGST3 (UniProt O14880)
inactive: [1] -0.04 | [2] -0.07 | [3] 0.076 | [4] 0.009 | entinostat -0.047 | vorinostat -0.043 | citarinostat -0.005 | silmitasertib -0.011 | [5] -0.025 | [6] -0.056 | entospletinib 0.054

MAGI1 (UniProt Q96QZ7)
inactive: [1] -0.069 | [2] -0.042 | [3] 0.003 | [4] -0.022 | entinostat 0.019 | vorinostat 0.07 | citarinostat 0.022 | silmitasertib 0.125 | [5] 0.035 | [6] -0.081 | entospletinib 0

MIEN1 (UniProt Q9BRT3)
UniProt Q9BRT3, sequence (Q9BRT3 whole entry, looked up): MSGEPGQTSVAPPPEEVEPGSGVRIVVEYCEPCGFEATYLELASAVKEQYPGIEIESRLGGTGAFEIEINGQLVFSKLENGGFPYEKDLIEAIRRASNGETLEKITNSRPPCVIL
inactive: [1] 0.045 | [2] 0.003 | [3] -0.013 | [4] 0.001 | entinostat 0.016 | vorinostat -0.042 | citarinostat -0.007 | silmitasertib 0.004 | [5] -0.131 | [6] 0.057 | entospletinib -0.01

LARP4B (UniProt Q92615)
inactive: [1] 0.028 | [2] -0.042 | [3] 0.048 | [4] 0.022 | entinostat 0.038 | vorinostat 0.027 | citarinostat -0.001 | silmitasertib 0.008 | [5] 0.086 | [6] -0.112 | entospletinib 0.063

KDELR2 (UniProt P33947)
UniProt P33947, sequence (P33947 whole entry, looked up): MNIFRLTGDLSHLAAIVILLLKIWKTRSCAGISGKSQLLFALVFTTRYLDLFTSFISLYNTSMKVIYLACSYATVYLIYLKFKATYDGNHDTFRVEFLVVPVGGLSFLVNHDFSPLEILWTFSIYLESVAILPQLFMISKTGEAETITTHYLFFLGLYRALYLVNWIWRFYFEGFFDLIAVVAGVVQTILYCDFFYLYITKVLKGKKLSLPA
inactive: [1] -0.071 | [2] 0.063 | [3] -0.073 | [4] -0.133 | entinostat -0.02 | vorinostat -0.238 | citarinostat -0.026 | silmitasertib -0.018 | [5] -0.031 | [6] -0.097 | entospletinib 0.101

ILF3 isoform 7 (UniProt Q12906)
UniProt Q12906, sequence (Q12906 whole entry, looked up): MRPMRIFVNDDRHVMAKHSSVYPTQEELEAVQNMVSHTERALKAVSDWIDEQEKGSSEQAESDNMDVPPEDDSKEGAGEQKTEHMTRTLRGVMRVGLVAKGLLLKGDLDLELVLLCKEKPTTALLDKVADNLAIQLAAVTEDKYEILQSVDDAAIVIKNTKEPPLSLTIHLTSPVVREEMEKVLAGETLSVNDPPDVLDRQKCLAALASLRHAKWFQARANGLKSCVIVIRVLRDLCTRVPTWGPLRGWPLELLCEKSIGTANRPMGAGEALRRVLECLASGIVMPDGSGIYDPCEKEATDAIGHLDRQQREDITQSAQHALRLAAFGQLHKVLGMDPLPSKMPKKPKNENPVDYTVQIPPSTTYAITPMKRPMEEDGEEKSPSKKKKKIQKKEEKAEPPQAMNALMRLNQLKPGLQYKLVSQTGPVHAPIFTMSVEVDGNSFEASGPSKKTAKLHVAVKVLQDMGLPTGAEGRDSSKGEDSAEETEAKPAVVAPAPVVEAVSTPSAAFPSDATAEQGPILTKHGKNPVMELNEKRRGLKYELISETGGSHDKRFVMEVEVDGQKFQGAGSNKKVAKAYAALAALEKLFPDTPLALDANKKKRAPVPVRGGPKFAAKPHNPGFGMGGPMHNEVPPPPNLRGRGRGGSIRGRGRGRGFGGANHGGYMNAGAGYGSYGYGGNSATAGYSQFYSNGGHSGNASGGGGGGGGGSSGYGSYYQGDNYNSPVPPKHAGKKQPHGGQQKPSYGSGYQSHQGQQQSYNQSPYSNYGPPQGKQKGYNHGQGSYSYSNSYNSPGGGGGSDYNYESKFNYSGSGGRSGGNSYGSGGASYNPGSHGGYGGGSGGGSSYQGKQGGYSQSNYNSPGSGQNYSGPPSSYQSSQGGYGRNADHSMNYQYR
inactive: [1] -0.056 | [2] 0.055 | [3] 0.17 | [4] 0.107 | entinostat -0.083 | vorinostat -0.052 | citarinostat -0.053 | silmitasertib 0.189 | [5] 0.32 | [6] -0.105 | entospletinib -0.034

LUC7L3 (UniProt O95232)
inactive: [1] -0.203 | [2] -0.017 | [3] 0.058 | [4] -0.076 | entinostat -0.051 | vorinostat -0.008 | citarinostat 0.083 | silmitasertib -0.156 | [5] 0.086 | [6] -0.086 | entospletinib -0.005

LENG8 (UniProt Q96PV6)
inactive: [1] -0.012 | [2] -0.075 | [3] 0.042 | [4] -0.198 | entinostat 0.085 | vorinostat 0.298 | citarinostat 0 | silmitasertib 0.09 | [5] -0.144 | [6] -0.091 | entospletinib 0.131

LMF2 (UniProt Q9BU23)
inactive: [1] -0.008 | [2] -0.001 | [3] -0.057 | [4] -0.089 | entinostat -0.006 | vorinostat 0.116 | citarinostat -0.068 | silmitasertib 0.008 | [5] -0.016 | [6] 0.046 | entospletinib -0.019

MIF (UniProt P14174)
UniProt P14174, sequence (P14174 whole entry, looked up): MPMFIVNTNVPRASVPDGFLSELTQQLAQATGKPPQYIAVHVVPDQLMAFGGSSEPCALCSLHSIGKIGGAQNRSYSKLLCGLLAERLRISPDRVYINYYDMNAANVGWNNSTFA
inactive: [1] -0.059 | [2] 0.092 | [3] 0.103 | [4] 0.048 | entinostat 0.099 | vorinostat -0.085 | citarinostat -0.013 | silmitasertib 0.036 | [5] -0.196 | [6] 0.063 | entospletinib 0.111

MAP4K5 (UniProt Q9Y4K4)
UniProt Q9Y4K4, sequence (Q9Y4K4 whole entry, looked up): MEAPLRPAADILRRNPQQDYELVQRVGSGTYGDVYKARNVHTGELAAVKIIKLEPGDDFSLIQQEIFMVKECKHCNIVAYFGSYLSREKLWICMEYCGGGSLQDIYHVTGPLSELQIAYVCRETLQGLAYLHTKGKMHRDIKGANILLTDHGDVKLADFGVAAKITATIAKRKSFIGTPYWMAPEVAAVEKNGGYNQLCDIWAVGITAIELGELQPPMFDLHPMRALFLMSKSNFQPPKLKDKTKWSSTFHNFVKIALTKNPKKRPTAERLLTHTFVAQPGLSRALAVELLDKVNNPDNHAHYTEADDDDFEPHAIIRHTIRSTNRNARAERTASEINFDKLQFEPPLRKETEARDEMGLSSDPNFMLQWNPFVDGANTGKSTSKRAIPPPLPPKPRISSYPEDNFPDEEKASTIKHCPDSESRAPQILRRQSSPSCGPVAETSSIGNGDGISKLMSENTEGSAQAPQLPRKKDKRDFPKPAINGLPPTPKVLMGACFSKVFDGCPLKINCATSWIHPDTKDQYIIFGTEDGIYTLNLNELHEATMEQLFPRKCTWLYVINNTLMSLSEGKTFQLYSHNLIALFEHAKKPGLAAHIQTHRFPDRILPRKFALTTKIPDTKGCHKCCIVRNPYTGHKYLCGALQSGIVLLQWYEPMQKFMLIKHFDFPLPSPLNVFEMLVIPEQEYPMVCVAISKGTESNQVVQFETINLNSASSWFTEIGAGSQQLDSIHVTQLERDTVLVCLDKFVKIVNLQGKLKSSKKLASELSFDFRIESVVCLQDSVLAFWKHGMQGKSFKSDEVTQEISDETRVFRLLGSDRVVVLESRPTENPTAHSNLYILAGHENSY
inactive: [1] 0.217 | [2] 0 | [3] -0.002 | [4] -0.097 | entinostat -0.012 | vorinostat 0.074 | citarinostat 0.02 | silmitasertib -0.09 | [5] 0.073 | [6] 0.026 | entospletinib -0.065

IMMT isoform 2 (UniProt Q16891)
inactive: [1] 0 | [2] -0.045 | [3] -0.044 | [4] -0.066 | entinostat 0.039 | vorinostat 0.159 | citarinostat 0.042 | silmitasertib -0.066 | [5] 0.064 | [6] 0.008 | entospletinib -0.053

MFSD1 isoform 6 (UniProt Q9H3U5)
inactive: [1] 0.02 | [2] -0.066 | [4] -0.098 | entinostat -0.019 | vorinostat -0.053 | citarinostat 0.03 | silmitasertib -0.008 | [5] 0.067 | [6] 0.043 | entospletinib 0.013
active: [3] -0.308

MAPK12 (UniProt P53778)
UniProt P53778, sequence (P53778 whole entry, looked up): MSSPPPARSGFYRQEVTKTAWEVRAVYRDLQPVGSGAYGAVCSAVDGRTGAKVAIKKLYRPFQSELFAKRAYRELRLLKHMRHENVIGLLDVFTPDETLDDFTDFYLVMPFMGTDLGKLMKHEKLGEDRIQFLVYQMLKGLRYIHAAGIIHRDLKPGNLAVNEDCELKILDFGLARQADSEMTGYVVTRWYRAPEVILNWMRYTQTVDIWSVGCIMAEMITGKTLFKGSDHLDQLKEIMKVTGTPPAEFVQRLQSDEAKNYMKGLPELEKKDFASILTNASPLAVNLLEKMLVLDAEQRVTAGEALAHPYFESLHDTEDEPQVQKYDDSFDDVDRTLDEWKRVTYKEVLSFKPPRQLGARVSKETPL
inactive: [1] -0.076 | [2] -0.095 | [3] -0.09 | [4] 0.014 | entinostat 0.012 | vorinostat 0.08 | citarinostat 0.046 | silmitasertib -0.006 | [6] 0.018 | entospletinib 0.02
active: [5] 0.348

MAP2K2 (UniProt P36507)
UniProt P36507, sequence (P36507 whole entry, looked up): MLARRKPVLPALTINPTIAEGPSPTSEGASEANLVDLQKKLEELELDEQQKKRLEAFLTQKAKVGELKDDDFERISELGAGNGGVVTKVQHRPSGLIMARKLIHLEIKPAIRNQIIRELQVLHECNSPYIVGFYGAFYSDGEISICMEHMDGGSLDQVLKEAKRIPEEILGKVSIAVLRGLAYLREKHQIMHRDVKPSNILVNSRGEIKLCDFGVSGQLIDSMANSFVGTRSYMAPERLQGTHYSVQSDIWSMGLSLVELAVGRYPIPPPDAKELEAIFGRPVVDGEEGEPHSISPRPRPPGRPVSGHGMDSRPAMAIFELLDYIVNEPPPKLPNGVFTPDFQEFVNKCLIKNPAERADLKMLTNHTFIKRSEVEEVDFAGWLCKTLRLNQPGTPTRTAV
inactive: [1] 0 | [2] -0.042 | [3] -0.023 | [4] -0.003 | entinostat 0.061 | vorinostat 0.039 | citarinostat -0.051 | silmitasertib -0.098 | [5] -0.055 | [6] -0.018 | entospletinib 0.021

LGALS8 isoform 2 (UniProt O00214)
UniProt O00214, sequence (O00214 whole entry, looked up): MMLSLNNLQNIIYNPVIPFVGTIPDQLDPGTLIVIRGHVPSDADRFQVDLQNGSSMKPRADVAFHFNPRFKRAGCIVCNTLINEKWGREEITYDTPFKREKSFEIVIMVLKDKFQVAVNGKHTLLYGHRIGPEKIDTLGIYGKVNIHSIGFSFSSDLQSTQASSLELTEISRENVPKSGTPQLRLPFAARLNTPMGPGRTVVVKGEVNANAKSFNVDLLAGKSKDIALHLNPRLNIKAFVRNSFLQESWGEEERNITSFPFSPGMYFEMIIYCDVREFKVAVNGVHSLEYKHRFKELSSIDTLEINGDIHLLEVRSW
inactive: [1] -0.053 | [2] -0.096 | [3] 0.179 | [4] 0.055 | entinostat 0.091 | vorinostat 0.078 | citarinostat 0.051 | silmitasertib 0.147 | [5] 0.121 | [6] -0.129 | entospletinib 0.101

LNPEP (UniProt Q9UIQ6)
inactive: [1] 0.037 | [2] 0.011 | [3] -0.037 | [4] 0.019 | entinostat -0.028 | vorinostat -0.007 | citarinostat 0.056 | silmitasertib 0.002 | [5] 0.004 | [6] -0.022 | entospletinib 0.013

IRF2BPL (UniProt Q9H1B7)
active: [5] -0.218
inactive: [1] 0.032 | [2] 0.011 | [3] 0.013 | [4] -0.004 | entinostat -0.024 | vorinostat 0.007 | citarinostat -0.001 | silmitasertib 0.027 | [6] -0.03 | entospletinib 0.001
